Reference: ChEMBL document CHEMBL3988442, “University of Dundee, Small-Polar-MMV Screening Library” (2021)
The campaign covered roughly 48,000 compounds. About 13,000 (27%) showed an effect of 50% or more. Some of the results follow.

The compounds below were run on Wolbachia pipientis (assay: Anti-Wolbachia Cell-Based Screen). Settings: 5 µM.
Type: functional
Set-up: scale not given: in the data most compounds retested in dose-response had high values

| Structure (SMILES) | Percent Effect |
| --- | --- |
| Cn1cc(CN2CC[C@H]3[C@H]2CC(=O)N3Cc2ccncc2)cn1 | 97.58% |
| CC(Cn1cccn1)NCc1csc2c1CCCC2 (stereo not given) | 12.25% |
| COCCN1CCN(c2cc(OC)ncn2)Cc2ccc(C)nc21 | 108.6% |
| Fc1ccccc1CN1C[C@@H]2OCCN(c3ncccn3)[C@@H]2C1 | 1.64% |
| O=C(O)C(F)(F)F.c1cnc(N2CCOCC3(CN(Cc4nccs4)CCO3)C2)nc1 (stereo not given) | 8.217% |
| Cn1cnc(S(=O)(=O)N2C[C@H]3CN(Cc4ccccn4)C[C@H]3C2)c1.O=C(O)C(F)(F)F.O=C(O)C(F)(F)F | 1.449% |
| COCc1cncc2c1CCN(Cc1ccccn1)C2.O=C(O)C(F)(F)F.O=C(O)C(F)(F)F.O=C(O)C(F)(F)F | 9.224% |
| O=C(O)C(F)(F)F.O=C(O)C(F)(F)F.c1ccc(OC[C@]23COC[C@H]2CN(C2CCOCC2)C3)nc1 | 115.9% |
| O=C(C1CCCC1)N1C[C@@H]2CCNC[C@@H]21 | -32.69% |
| O=C(O)C(F)(F)F.O=C(O)C(F)(F)F.c1cnc(N2CCO[C@H]3CN(CC4CCOCC4)C[C@H]32)nc1 | 110.6% |
| CC(C)NC(=O)N1CCOC2(CNC2)C1 | 2.797% |
| CNC(=O)c1ccc2c(c1)C1(CCN(CC(C)C)CC1)C(=O)N2.O=C(O)C(F)(F)F | -7.062% |
| O=C(O)C(F)(F)F.O=C(O)C(F)(F)F.O=C1[C@H]2CN(Cc3ccoc3)C[C@H]2CN1Cc1cccnc1 | -13.37% |
| O=C(O)C(F)(F)F.O=C(O)C(F)(F)F.c1ccc(CN2C[C@@H]3COC[C@]3(COCC3CCOCC3)C2)nc1 | 9.184% |
| CNc1ncccc1C(=O)N1CCC2(CCN(C)C2)CC1 | -14.87% |
| O=C(Cc1ccsc1)N1C[C@@H]2OCCN(CC3CC3)[C@@H]2C1.O=C(O)C(F)(F)F | -8.837% |
| CN1C(=O)CCC12CCCN(Cc1nccs1)C2.O=C(O)C(F)(F)F (stereo not given) | 0.9809% |
| COc1ccc(CC(=O)N2CCN(Cc3ccco3)C[C@H]2C)cc1OC | 147.8% |
| O=C([C@@H]1CC[C@@H]2[C@@H](CCN2Cc2ccncc2)O1)N1CCCCO1 | -7.886% |
| O=C(O)C(F)(F)F.O=C(O)C(F)(F)F.c1cc(CN2C[C@@H]3COC[C@]3(COCC3CC3)C2)ccn1 | 8.652% |
| CCOC(=O)[C@@H]1[C@@H](c2ccccc2)CN2CCN(C(=O)C3CC3)C[C@H]12 | 90.7% |
| CC[C@H]1CN2CC[C@H]1C[C@@H]2CNC(=O)Nc1ccccc1 | -4.877% |
| O=C(O)C(F)(F)F.O=C(O)[C@]12CCCN(C3CCOC3)C[C@H]1CN(c1ncccn1)C2 (stereo not given in full) | 103.8% |
| Cc1ccc2c(c1)C1(CCNCC1)CC2NCCO.Cl.Cl (stereo not given) | 90.17% |
| CCOCCN1CCO[C@H]2[C@H](OCc3ccccn3)CC[C@@H]21.O=C(O)C(F)(F)F.O=C(O)C(F)(F)F | 26.08% |

| Structure (SMILES) | Percent Effect |
| --- | --- |
| CNC(=O)[C@H]1C[C@@H]2CN(C(=O)c3ccncc3F)C[C@@H]2N1C | 2.311% |
| O=C(O)C(F)(F)F.O=C(O)C(F)(F)F.c1ccc(COC[C@H]2CC[C@H]3[C@H](CCN3Cc3cccs3)O2)nc1 | 0.5679% |
| CC[C@H]1CN2CC[C@H]1C[C@@H]2CNC(=O)Nc1cc(OC)cc(OC)c1 | -7.573% |
| O=C(O)C(F)(F)F.c1cnc(N2CCO[C@H]3CN(Cc4csnn4)C[C@H]32)nc1 | -24.49% |
| O=C(Cc1csc(-c2ccco2)n1)N1CCN(CCO)CC1 | 5.506% |
| CN1CCO[C@@H]2CN(S(=O)(=O)c3cccnc3)C[C@@H]2C1.O=C(O)C(F)(F)F.O=C(O)C(F)(F)F | 131.4% |
| Cc1ncc(CN2CCN(C(=O)N(C)C)[C@@H]3CS(=O)(=O)C[C@@H]32)cn1 | 93.36% |
| O=C1OCCC1N1CCN(C(=O)Cc2c[nH]c3ccccc23)CC1 (stereo not given) | 5.817% |
| Cc1cc(CN2CCN3C[C@H](c4ccccc4)[C@@H](CO)[C@H]3C2)on1 | 124.7% |
| CNCC[C@H]1CC(C)(C)Oc2ccc(C)cc21 | 99.82% |
| CNC(=O)C1CCC2(CCNCC2)C1.O=C(O)C(F)(F)F (stereo not given) | 1.559% |
| CS(=O)(=O)N1CCO[C@@H]2CN(Cc3ccncc3)C[C@@H]2C1.O=C(O)C(F)(F)F.O=C(O)C(F)(F)F | 13.84% |
| COCCN1CCO[C@H]2[C@H](OCc3cccc(C)n3)CC[C@@H]21 | 8.918% |
| CNC(=O)c1ccc2c(c1)C1(CCN(C(C)C)CC1)C(=O)N2.O=C(O)C(F)(F)F | 95.47% |
| Cc1ccc(N2C[C@@H]3OCCN(Cc4c(C)noc4C)[C@@H]3C2)nn1 | 99.73% |
| Cc1ccc(N2C[C@@H]3CN(Cc4ccoc4)CCO[C@@H]3C2)nn1.O=C(O)C(F)(F)F.O=C(O)C(F)(F)F | -36.31% |
| Cc1nnsc1CN1C[C@H]2CC[C@@H]1CN(Cc1ccccn1)C2 | -5.416% |
| CN(C)[C@@H]1CN(C(=O)Cc2cccc(F)c2)[C@@H]2CCCO[C@H]12.O=C(O)C(F)(F)F | 118.8% |
| CCN(CC)CCN1CCO[C@H]2[C@@H](OCc3ccccn3)CC[C@@H]21 | -0.06843% |
| c1ccc(CCN2CCOC3(CCc4ccccc43)C2)nc1 (stereo not given) | -3.634% |
| O=C(N[C@@H]1CN(Cc2ccccn2)[C@@H]2COC[C@@H]21)C1CCC1.O=C(O)C(F)(F)F | -10.37% |
| CCCN1CCN(C(=O)c2cnc(C)nc2)[C@H]2CS(=O)(=O)C[C@H]21 | -7.853% |
| Cc1nc(N2C[C@H]3CC[C@@H](C2)N3)nc2cc(S(C)(=O)=O)ccc12 | 4.923% |
| CN(C)c1ncc2c(n1)C1(CCN(Cc3cccnc3)C1)COC2 (stereo not given) | -5.079% |
| COc1ccc2c(c1)C1(CCNCC1)CC2NC1CC1.Cl.Cl (stereo not given) | 123.6% |

| Structure (SMILES) | Percent Effect |
| --- | --- |
| O=C1NCc2ccccc2CC12CCN(Cc1ccncc1Cl)C2 (stereo not given) | 100.7% |
| COc1ncccc1CN1C[C@@H]2COC[C@]2(COCC2CC2)C1.O=C(O)C(F)(F)F.O=C(O)C(F)(F)F | 12.64% |
| CN(C)C(=O)COC[C@H]1CC[C@@H]2[C@@H](CCN2Cc2ccccn2)O1.O=C(O)C(F)(F)F.O=C(O)C(F)(F)F | -0.6188% |
| Cc1ncsc1CN1C[C@@H](OCc2ccncc2)[C@H]2OCCC[C@H]21.O=C(O)C(F)(F)F.O=C(O)C(F)(F)F | -3.825% |
| O=C(C1CC1)N1CCC2(CC1)CNCCO2 | 0.5147% |
| Cl.O=C(C1CC1)N1CC2(CCNCC2)C1 | -2.925% |
| CC(Cn1cncn1)NCCN1CCc2ccccc21 (stereo not given) | 1.288% |
| COCc1cncc2c1CCN(Cc1cnn(C)c1)C2.O=C(O)C(F)(F)F.O=C(O)C(F)(F)F | 0.729% |
| CCc1nc(CN2CCN(C(=O)Cc3c(C)noc3C)CC2)cs1 | 0.6841% |
| CN1C(Cn2cccn2)C[C@@H]2CN(Cc3ccccn3)CC[C@@H]21.O=C(O)C(F)(F)F.O=C(O)C(F)(F)F.O=C(O)C(F)(F)F.O=C(O)C(F)(F)F (stereo not given in full) | 100.1% |
| Fc1cnc(N2CCCC3(CN(Cc4cccs4)CCO3)C2)nc1.O=C(O)C(F)(F)F (stereo not given) | 111.6% |
| O=C(NCc1cccnc1)C1=NOC2(CCCN(CCO)C2)C1 (stereo not given) | 6.778% |
| Cc1cc(CN2C[C@H]3CCC[C@@]3(COCC3CCOCC3)C2)no1.O=C(O)C(F)(F)F | 1.109% |
| COc1cccc(C2=CCN(CCN3CCOC3=O)CC2)c1 | 5.556% |
| CN(C)C(=O)CN1CC=C(c2cnn(Cc3ccccc3)c2)CC1 | 99.64% |
| Cn1cncc1CN1C[C@@H]2OCCN(c3ncccn3)[C@@H]2C1.O=C(O)C(F)(F)F | -0.0713% |
| COC(=O)NCC1CCC2(CCNCC2)O1.Cl (stereo not given) | -32.05% |
| CNC(=O)[C@H]1C[C@@H]2CN(C(=O)c3ccc(C)nc3)C[C@@H]2N1C(C)C.O=C(O)C(F)(F)F.O=C(O)C(F)(F)F | 4.326% |
| CC(C)(C)c1cn(C[C@H]2CC3CCN2C[C@@H]3C(=O)N2CCOCC2)nn1 (stereo not given in full) | -7.534% |
| Cc1noc(C)c1CN1CCOCC12CCN(c1nccs1)CC2.O=C(O)C(F)(F)F | 98.18% |
| Cc1cnc(N2CCC[C@@H]3CN(CC(=O)N(C)C)C[C@@H]32)nc1.O=C(O)C(F)(F)F.O=C(O)C(F)(F)F | -0.2022% |
| Cl.NCC1(c2cccc(Br)c2)CCOCC1 | -3.113% |
| Cc1ccc2c(c1)C(NC1CC1)CC21CCNCC1.Cl (stereo not given) | 121% |
| CN(C)[C@@H]1CN(C(=O)Cc2ccsc2)[C@@H]2CCCO[C@H]12.O=C(O)C(F)(F)F | 105.5% |
| CN(Cc1cccnc1)[C@@H]1CN(CC2CC2)[C@@H]2CCCO[C@H]12.O=C(O)C(F)(F)F.O=C(O)C(F)(F)F.O=C(O)C(F)(F)F | -5.445% |
